Assay outcomes (PubChem)
The sample as a whole holds a higher share of hits than the screen did.
ROS inducer = inducers of reactive oxygen species in cancer cells; U2OS ROS induction, H2DCF-DA fluorescence; 46,000 compounds, 2% hits; ROS induction (% of piperlongumine), % at 10 µM; in the data active means ROS induction above about 79%, passing the limit was not always enough;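 further: 0% = DMSO vehicle median and 100% = reference compound median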
Active calls of the source: *.

SMILES | ROS inducer
C[C@@H]1CN([C@H](C)CO)C(=O)c2cccc(NC(=O)c3ccncc3)c2O[C@H]1CN(C)C(=O)Nc1ccccc1 | -8
Cc1ccc(S(=O)(=O)Nc2ccc3c(c2)C(=O)N([C@H](C)CO)C[C@H](C)[C@H](CN(C)CC2CCCCC2)OCCCC[C@@H](C)O3)cc1 | 46
C[C@H]1CN([C@@H](C)CO)C(=O)c2cccc(NC(=O)c3cnccn3)c2O[C@@H]1CN(C)Cc1ccc(-c2ccccc2)cc1 | 118*
C=C(C)C(=O)O[C@H]1CC(=C)C2C[C@H](O)[C@](O)(CO)C2[C@H]2OC(=O)C(=C)[C@H]12 (some centres undefined) | 186*
COc1ccc(-c2csc(-c3ccc(OC)cc3)n2)cc1 | -14
COCCn1c(=O)c(C#N)cc2c(=O)n3ccccc3nc21 | 20
CC(NS(=O)(=O)c1ccccc1)C(=O)Nc1ccc(I)cc1 (centres undefined) | 0
COc1cccc(NC(=O)N(C)C[C@H]2OCc3cn(nn3)CCCC(=O)N([C@H](C)CO)C[C@H]2C)c1 | -4
C=C1C(=O)O[C@@H]2/C=C(\CO)CCC/C(C)=C/[C@H](O)C12 (some centres undefined) | 45
O=C1N(Cc2ccccc2)Cc2ccccc2[C@H]2OC(c3ccc(OCCCO)cc3)=N[C@@]12CCS(=O)(=O)c1ccccc1 | 243*
O=C(CCn1c(SCc2cccc(F)c2)nc2ccccc2c1=O)NCCc1ccccc1 | -8
Cc1ccc(SC(=O)c2c(C)noc2-c2cc(C)on2)cc1 | 109*
CCOC(=O)CSc1nnc(-c2ccc(OC)cc2)n1-c1ccccc1C | 9
C[C@H](CO)N1C[C@H](C)[C@H](CN(C)Cc2ccc3c(c2)OCO3)Oc2ccc(NS(=O)(=O)c3ccc(Cl)cc3)cc2CC1=O | 26
COC(=O)CCCCCCC(=O)N/N=C/c1ccc(O)cc1 | 16
C[C@@H]1CN([C@H](C)CO)C(=O)c2cc(NC(=O)CCN3CCOCC3)ccc2O[C@@H]1CN(C)S(=O)(=O)c1ccc(Cl)cc1 | 13
O=C(CC1(O)C(=O)N(Cc2ccc(Cl)c(Cl)c2)c2ccccc21)c1cccc([N+](=O)[O-])c1 (centres undefined) | 35
C[C@H](CO)N1C[C@H](C)[C@H](CN(C)Cc2ccncc2)Oc2ccc(NC(=O)Cc3cn(C)c4ccccc34)cc2C1=O | -11
COC(=O)c1[nH]nc2c1C(=O)N(c1ccc(F)cc1)C2=O | 260*
COc1ccc(S(=O)(=O)N2Cc3ccccc3CC2C(=O)Nc2sc3c(c2C#N)CCCC3)cc1 (centres undefined) | -8
C[C@H](CO)N1C[C@H](C)[C@H](CN(C)S(C)(=O)=O)Oc2ncc(-c3cccc(C(F)(F)F)c3)cc2C1=O | -4
C[C@@H]1CN([C@@H](C)CO)C(=O)c2cccc(NC(=O)Nc3ccc4c(c3)OCO4)c2O[C@H]1CN(C)C(=O)Nc1ccc(C(F)(F)F)cc1 | 8
C[C@H](CO)N1C[C@H](C)[C@@H](CN(C)Cc2cccc(C(F)(F)F)c2)OCc2cnnn2CCCC1=O | 48
CCCC(O)C#Cc1cnc2c(c1)C(=O)N([C@H](C)CO)C[C@H](C)[C@H](CN(C)Cc1cccc(C(F)(F)F)c1)O2 (some centres undefined) | 9
C[C@@H]1CN([C@H](C)CO)C(=O)Cc2cc(NC(=O)Nc3ccc(C(F)(F)F)cc3)ccc2O[C@@H]1CN(C)C(=O)Nc1cccc2ccccc12 | -5
SMILES | ROS inducer
C=C(CO)C(=O)O[C@H]1C[C@@]23O[C@@H]2CC/C(=C/[C@H]2OC(=O)C(=C)[C@H]12)CO[C@@H]3O | 55
C=CC[C@]12N=C(c3ccc(OCCCO)cc3)O[C@H]1c1ccccc1N(CCS(=O)(=O)c1ccccc1)C2=O | 16
C[C@H]1CN([C@@H](C)CO)C(=O)Cc2cc(NC(=O)Cc3ccccc3)ccc2O[C@H]1CN(C)Cc1ccc(-c2ccccc2)cc1 | 21
Cc1cccc(CN(C)C[C@@H]2Oc3ncc(-c4cccc(C(F)(F)F)c4)cc3C(=O)N([C@H](C)CO)C[C@@H]2C)c1 | 104*
COc1c(O[C@@H]2O[C@H](CO)[C@@H](O)[C@H](O)[C@H]2O)cc2oc(-c3ccc(O)cc3)cc(=O)c2c1O | -6
COc1ccc(-n2c(SCC(=O)c3ccc(Cl)cc3)nc3ccccc3c2=O)cc1 | 4
C[C@@H]1CCCCO[C@@H](CN(C)Cc2ccc(C(F)(F)F)cc2)[C@@H](C)CN([C@H](C)CO)C(=O)c2cc(NC(=O)CCC(F)(F)F)ccc2O1 | 155*
CC(C)(C)c1ccc(=O)[nH]n1 | 6
C[C@H]1CN([C@@H](C)CO)C(=O)c2cccc(NC(=O)Nc3ccc(F)cc3)c2O[C@@H]1CN(C)Cc1ccc2c(c1)OCO2 | 16
Cc1cccc(CN(C)C[C@@H]2OCc3cnnn3CCCC(=O)N([C@H](C)CO)C[C@H]2C)c1 | -2
COC(=O)c1ccccc1NC(=O)c1nc2nc(C)cc(C(F)F)n2n1 | 32
COc1ccc(NC(=O)N(C)C[C@@H]2Oc3ccc(NC(=O)Nc4ccc5c(c4)OCO5)cc3C(=O)N([C@H](C)CO)C[C@H]2C)cc1 | 0
C[C@@H]1CN([C@H](C)CO)C(=O)Cc2cc(NC(=O)Nc3ccccc3)ccc2O[C@H]1CN(C)C(=O)NC1CCCCC1 | 6
CC(C)(C)NCC(O)COc1cccc2c1CCC(=O)N2 (centres undefined) | 1
C[C@@H]1CN([C@@H](C)CO)C(=O)Cc2cc(NC(=O)Cn3cnnn3)ccc2O[C@@H]1CN(C)Cc1ccncc1 | 0
O=S(=O)(c1ccc(-c2cc(C(F)(F)F)ccn2)s1)N1CCCC1 | 3
C[C@H]1CN([C@@H](C)CO)C(=O)c2cccc(NC(=O)c3cnccn3)c2O[C@H]1CN(C)Cc1ccc(-c2ccccc2)cc1 | 43
Cc1cccc(-c2nnc(SCC(=O)Nc3cc([N+](=O)[O-])ccc3C)n2-c2ccccc2)c1 | 5
C[C@@H]1CN([C@H](C)CO)C(=O)c2cccc(N(C)C)c2O[C@@H]1CN(C)C(=O)Nc1ccc(C(F)(F)F)cc1 | -6
CC(C)NC(=O)N(C)C[C@@H]1Oc2ncc(-c3cccc(C(F)(F)F)c3)cc2C(=O)N([C@H](C)CO)C[C@@H]1C | 51
C[C@@H]1CCCCO[C@H](CN(C)Cc2ccc(C(F)(F)F)cc2)[C@@H](C)CN([C@H](C)CO)C(=O)c2cc(NC(=O)CCC(F)(F)F)ccc2O1 | 9
O=C1CSC(=S)N1/N=C/c1cccnc1 | -23
COc1ccc(Cl)c(Cn2c(NCC3CCCO3)nc3c2c(=O)n(C)c(=O)n3C)c1 (centres undefined) | 8
C[C@H](CO)N1C[C@H](C)[C@@H](CN(C)Cc2ccc(C(F)(F)F)cc2)Oc2ccc(NS(=O)(=O)c3ccc(Cl)cc3)cc2C1=O | 54
Cc1ccc(S(=O)(=O)Nc2ccc3c(c2)C(=O)N([C@H](C)CO)C[C@H](C)[C@H](CN(C)C(=O)c2ccncc2)OCCCC[C@@H](C)O3)cc1 | 108*
SMILES | ROS inducer
O=C1CSc2nnc(-c3ccccc3)n21 | -11
C[C@@H]1CCCCO[C@H](CN(C)C(=O)Nc2ccccc2)[C@@H](C)CN([C@H](C)CO)C(=O)c2cc(NC(=O)Cc3ccccc3)ccc2O1 | 10
COC(=O)c1ccccc1NC(=O)COc1ccc(C)c(C)c1 | 0
C[C@@H]1CN([C@H](C)CO)C(=O)c2cccc(NS(=O)(=O)c3cccs3)c2O[C@@H]1CN(C)Cc1ccc2c(c1)OCO2 | -3
Cc1noc(C)c1NC(=O)Nc1ccc2c(c1)C(=O)N([C@@H](C)CO)C[C@@H](C)[C@@H](CN(C)C(=O)Nc1c(C)noc1C)O2 | 2
CC(C)[C@@H]1NC(=O)[C@H](Cc2ccccc2)NC(=O)[C@@H](CC(=O)O)NC(=O)CNC(=O)[C@H](CCCN=C(N)N)NC1=O | 2
Cn1c(O)c(C=NC23CC4CC(CC(C4)C2)C3)c(=O)n(C)c1=O | 2
